# The source made the active and inactive calls.
# Assays:
# [1] = test system: Human papillomavirus type 1a protein E7 (residues 44-93); assay: HPV1a E7 fragment binders on microarrays, primary screen, biochemical, small-molecule microarray, residues 44-93, 635 nm fluorescence (AID 1108); settings: small-molecule microarray binding, fluorescence 635 nm; higher = more signal;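 also: E7 fragment applied at 1 µg/mL in TBST for 1 h at 4 C; score combines spot fluorescence with its signal to noise ratio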
# [2] = modulators of HCV replicon luciferase signal, primary screen, HCV replication inhibitor project, Huh7 cells, luciferase reporter (AID 1109); settings: 48 h, higher = more signal;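 also: huh7 hepatoma cells harbouring a luciferase neomycin HCV replicon reporter; luciferase luminescence as measure of HCV replicon replication; test concentration not given here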
# [3] = target: Left-right determination factor 2 (Homo sapiens) (UniProt O00292); assay: LEFTY2 binders on small-molecule microarrays, primary screen, biochemical, small-molecule microarray, 635 nm fluorescence scan (AID 1110); settings: LEFTY2 binding, higher = more signal
# Chain of Left-right determination factor 2 (Homo sapiens) (O00292 whole entry, looked up): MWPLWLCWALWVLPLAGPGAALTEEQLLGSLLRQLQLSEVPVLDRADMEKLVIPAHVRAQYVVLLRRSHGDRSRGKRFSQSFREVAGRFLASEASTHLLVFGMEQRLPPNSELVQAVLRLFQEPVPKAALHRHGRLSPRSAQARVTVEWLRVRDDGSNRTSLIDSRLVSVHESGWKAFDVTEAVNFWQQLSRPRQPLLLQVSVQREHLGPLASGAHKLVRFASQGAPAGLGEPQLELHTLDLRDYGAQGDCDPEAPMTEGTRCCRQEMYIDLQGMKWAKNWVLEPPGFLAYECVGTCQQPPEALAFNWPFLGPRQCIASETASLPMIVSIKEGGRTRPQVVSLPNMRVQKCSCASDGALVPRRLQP
# [4] = target: Calmodulin-1 (Homo sapiens) (UniProt P0DP23); assay: CALM1 binders on microarrays, EGTA buffer, profiling panel, biochemical, small-molecule microarray, Cy5-labelled CALM1 (AID 1111); settings: Cy5-CALM1 binding fluorescence, higher = more signal;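 also: labelled calmodulin applied in Tris saline Tween buffer holding calcium plus EGTA and DTT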
# [5] = target: Calmodulin-1 (Homo sapiens) (UniProt P0DP23); assay: calcium-bound CALM1 binders on microarrays, profiling panel, artefact control for SMM control-protein annotation, biochemical, small-molecule microarray, Cy5-labelled CALM1, plus calcium (AID 1112); settings: Cy5-CALM1 binding fluorescence, higher = more signal;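 also: score merges spot fluorescence with signal to noise from triplicate slides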
# [6] = small-molecule microarray binders of probe aWnt5a, primary screen, biochemical, biotinylated probe, 635/667 nm fluorescence (AID 1113); settings: higher = more signal;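 also: score merges 667 nm fluorescence intensity with signal-to-noise per printed feature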
# [7] = small-molecule microarray binders of probe aShh, primary screen, biochemical, biotinylated probe, 635/667 nm fluorescence (AID 1114); settings: higher = more signal;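 also: probe is biotin-labelled aShh protein from a stem cell growth factor screen; measures binding of labelled protein to compounds printed on the slide; score merges feature fluorescence at 667 nm with signal-to-noise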
# [8] = small-molecule microarray binders of probe aNog, primary screen, biochemical, biotinylated probe, 635/667 nm fluorescence (AID 1115); settings: higher = more signal;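 also: probe is biotinylated aNog protein used at 0.15 µg/mL for 1 h at 4 C; z-score combines 667 nm fluorescence of each spot with its signal to noise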
# [9] = target: Torsin-1A-interacting protein 1 (Homo sapiens) (UniProt Q5JTV8); assay: LAP1 binders from COS7 cell lysate, primary screen, small-molecule microarray, 635/667 nm fluorescence (AID 1116); settings: COS7-hLAP1 lysate binding, 635 nm fluorescence, higher = more signal
# Chain of Torsin-1A-interacting protein 1 (Homo sapiens) (Q5JTV8 whole entry, looked up): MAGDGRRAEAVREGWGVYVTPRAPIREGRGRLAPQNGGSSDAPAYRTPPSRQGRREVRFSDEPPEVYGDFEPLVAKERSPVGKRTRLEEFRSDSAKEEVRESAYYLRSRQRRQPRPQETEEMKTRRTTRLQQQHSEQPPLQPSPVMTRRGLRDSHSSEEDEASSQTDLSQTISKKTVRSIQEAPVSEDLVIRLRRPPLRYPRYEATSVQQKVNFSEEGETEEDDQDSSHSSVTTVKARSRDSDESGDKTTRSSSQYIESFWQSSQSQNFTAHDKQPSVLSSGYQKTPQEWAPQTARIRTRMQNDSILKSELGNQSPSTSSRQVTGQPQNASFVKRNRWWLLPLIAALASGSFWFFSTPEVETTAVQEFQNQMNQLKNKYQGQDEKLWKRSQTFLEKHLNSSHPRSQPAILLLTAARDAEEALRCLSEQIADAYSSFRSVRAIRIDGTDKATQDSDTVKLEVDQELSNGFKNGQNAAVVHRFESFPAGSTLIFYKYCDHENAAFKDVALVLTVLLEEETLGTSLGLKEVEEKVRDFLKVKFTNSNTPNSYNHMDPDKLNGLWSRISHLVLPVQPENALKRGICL
# [10] = target: Alpha-bungarotoxin (Bungarus multicinctus) (UniProt P60615); assay: alpha-bungarotoxin binders on microarray, profiling panel, artefact control for SMM control protein annotation, biochemical, small-molecule microarray, Alexa647 label, 635/667 nm fluorescence (AID 1117); settings: alpha-BTX-A647 binding fluorescence, higher = more signal
# Chain of Alpha-bungarotoxin (Bungarus multicinctus) (P60615 whole entry, looked up): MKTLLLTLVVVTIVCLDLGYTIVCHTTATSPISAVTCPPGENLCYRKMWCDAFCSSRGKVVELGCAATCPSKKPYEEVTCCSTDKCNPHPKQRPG
# Albumin (Bos taurus) = Albumin (Bos taurus) (UniProt P02769); assay: bovine serum albumin binders on microarray, profiling panel, artefact control for SMM control protein annotation, biochemical, small-molecule microarray, Alexa647 label, 635/667 nm fluorescence (AID 1118); settings: BSA-A647 binding, fluorescence 635 nm, higher = more signal;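 also: score merges 667 nm emission intensity and signal-to-noise per printed compound spot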
# Chain of Albumin (Bos taurus) (P02769 whole entry, looked up): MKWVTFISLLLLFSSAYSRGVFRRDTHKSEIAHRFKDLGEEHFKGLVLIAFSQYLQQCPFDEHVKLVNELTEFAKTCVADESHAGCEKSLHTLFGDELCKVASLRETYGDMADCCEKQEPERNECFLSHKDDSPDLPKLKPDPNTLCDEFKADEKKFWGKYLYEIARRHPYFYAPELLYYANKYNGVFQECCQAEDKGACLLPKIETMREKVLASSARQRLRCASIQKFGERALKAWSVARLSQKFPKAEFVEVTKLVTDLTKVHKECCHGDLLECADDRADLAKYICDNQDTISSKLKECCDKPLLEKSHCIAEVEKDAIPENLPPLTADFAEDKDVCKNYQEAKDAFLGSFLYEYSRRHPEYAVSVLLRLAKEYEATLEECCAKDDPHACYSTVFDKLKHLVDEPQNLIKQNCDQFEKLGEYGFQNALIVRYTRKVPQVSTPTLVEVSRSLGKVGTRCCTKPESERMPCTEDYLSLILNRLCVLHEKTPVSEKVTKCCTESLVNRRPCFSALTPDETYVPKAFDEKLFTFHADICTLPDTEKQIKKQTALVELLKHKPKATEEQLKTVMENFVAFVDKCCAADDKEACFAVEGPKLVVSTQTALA
# [11] = small-molecule microarray binders of probe aXIP, primary screen, biochemical, NeuroSMM set, 635/667 nm fluorescence (AID 1119); settings: higher = more signal, called active from +8 up or from −8 down;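 also: probe is the protein aXip251-270 applied at 1 µg/mL to compound-printed slides; binding of probe to printed compounds measured as 667 nm fluorescence plus signal to noise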
# [12] = small-molecule binders of probe aNOTCH3, primary screen, biochemical, small-molecule microarray, 635/667 nm fluorescence (AID 1120); settings: higher = more signal;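 also: probe is a biotin-tagged antibody raised against NOTCH3 rather than NOTCH3 protein; score merges spot fluorescence near 667 nm with spot signal to noise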
# [13] = small-molecule binders of probe aNOTCH2, primary screen, biochemical, small-molecule microarray, 635/667 nm fluorescence (AID 1121); settings: higher = more signal;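 also: score merges feature fluorescence read at 667 nm with its signal to noise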
# [14] = target: Carbonic anhydrase 2 (Homo sapiens) (UniProt P00918); assay: CAII small-molecule binders, profiling panel, biochemical, small-molecule microarray, Alexa647-labelled CAII (AID 1122); settings: CAII-A647 binding fluorescence, higher = more signal
# [15] = COS7 lysate on small-molecule microarray, probe aHis, 635 nm (AID 1123); settings: COS7 cell lysate, fluorescence, higher = more signal;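 also: z-score combines 667nm fluorescence intensity with signal-to-noise per printed compound spot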
# [16] = compound binding in COS7 lysate, probe aLAP1, primary screen, cell lysate, small-molecule microarray (AID 1124); settings: probe aLAP1, fluorescence, higher = more signal;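 also: lysate comes from COS7 cells expressing LAP1 and is applied at 0.3 µg/mL; score merges spot fluorescence near 667 nm with signal-to-noise over triplicate slides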
# Sam68 (KHDRBS1) = assay: Sam68 small-molecule binders, primary screen, biochemical, small-molecule microarray, 635 nm fluorescence (AID 1125); settings: small-molecule microarray binding, higher = more signal;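 also: score merges 667 nm channel intensity with signal to noise over triplicate slides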
# [17] = test system: Chordin-like protein 2 (CHRDL2); assay: CHRDL2 small-molecule binders, primary screen, biochemical, small-molecule microarray, 635 nm fluorescence (AID 1126); settings: small-molecule microarray binding, fluorescence 635 nm; higher = more signal;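 also: printed compound slides probed with Chrdl2 protein at 4 µg/mL for 1 h at 4 C; score merges 667 nm emission intensity with signal to noise over three replicate slides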
# [18] = target: Concanavalin-A (Canavalia ensiformis) (UniProt P02866); assay: ConA small-molecule binders, primary screen, artefact control for SMM control protein annotation, biochemical, small-molecule microarray, Alexa647 label, 635 nm (AID 1127); settings: ConA-A647 binding fluorescence, higher = more signal;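 also: z combines 667 nm emission intensity with signal-to-noise across three replicate slides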
# Chain of Concanavalin-A (Canavalia ensiformis) (P02866 whole entry, looked up): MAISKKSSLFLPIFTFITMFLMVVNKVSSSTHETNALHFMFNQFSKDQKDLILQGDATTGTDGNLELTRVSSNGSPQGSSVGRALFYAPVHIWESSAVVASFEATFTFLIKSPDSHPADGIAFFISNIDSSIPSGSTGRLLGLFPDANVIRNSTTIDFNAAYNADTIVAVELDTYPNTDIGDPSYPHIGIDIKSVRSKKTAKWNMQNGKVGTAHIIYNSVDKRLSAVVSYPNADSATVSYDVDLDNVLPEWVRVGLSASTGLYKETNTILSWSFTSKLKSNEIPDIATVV
SMILES,composite z-score [1],z-score [2],composite z-score [3],composite z-score [4],composite z-score [5],composite z-score [6],composite z-score [7],composite z-score [8],composite z-score [9],composite z-score [10],composite z-score (Albumin (Bos taurus)),composite Z-score [11],composite z-score [12],composite z-score [13],composite z-score [14],composite z-score [15],composite z-score [16],composite z-score (Sam68 (KHDRBS1)),composite z-score [17],composite z-score [18]
COC(=O)C(CC#Cc1ccc2c(c1)[C@]1(C(=O)N2)[C@H](c2ccc(O)cc2)N2[C@H](c3ccccc3)[C@H](c3ccccc3)OC(=O)[C@H]2[C@@H]1C(=O)NC[C@H](O)c1ccccc1)C(=O)OC,0.829,-1.04,0.337,0.175,-0.102,-0.0606,-0.0709,0.0169,1.24,0.624,0.0841,0.564 (inactive),0.0948,-0.0956,0.553,1.22,1.2,1.24,0.294,0.517
CC(C)C(O)C1C=CC2C(=O)N(c3ccccc3)C(=O)C2N1Nc1ccccc1 (stereo not given),1.5,-0.831,0.138,1.71,0.325,0.0324,-0.156,1.32,1.1,1.23,0.938,-0.221 (inactive),0.228,-0.131,0.698,3.02,0.281,1.31,-0.235,0.966
COC(=O)[C@@]1(Cc2ccccc2)[C@H]2c3cc(C(=O)N(C)C)n(Cc4ccc(C)o4)c3C[C@H]2CN1C(=O)c1ccccc1,0.946,-2.49,0.0319,1.69,1.26,0.69,1.95,0.728,1.29,0.76,0.874,0.173 (inactive),1.25,0.618,0.753,1.93,0.673,1.12,-1.06,0.354
COc1ccc(C#Cc2ccc3c(c2)[C@]2(C(=O)N3)[C@H](C(=O)O)[C@H]3C(=O)O[C@H](c4ccccc4)[C@H](c4ccccc4)N3[C@@H]2c2ccc(O)cc2)cc1,0.78,-1.43,-0.67,0.695,1.2,-0.124,0.214,-0.0446,0.286,-0.204,0.314,-0.118 (inactive),-0.243,-0.0664,0.659,1.15,0.577,0.285,-0.844,-0.425
CCOC(=O)[C@@H]1CCCCN1C(=O)C(=O)OC,0.5,-0.583,0.449,-0.499,-0.305,-0.0684,-0.0904,-0.158,-0.274,0.154,0.145,-0.587 (inactive),-0.0431,-0.274,-0.177,0.226,0.193,0.322,-0.0507,0.131
CC(C)(C)OC(=O)CC[C@@]1(C(=O)NCC(O)CO)N=C(c2ccc(OCCCO)cc2)O[C@@H]1c1ccccc1CN=[N+]=[N-] (stereo not given in full),1.11,-0.75,-0.222,1.25,0.311,-0.124,0.108,0.72,1.64,0.833,0.347,-0.0662 (inactive),0.0297,0.124,0.836,1.34,0.398,0.941,0.333,0.922
NCCCCCNC(=O)[C@@H]1C[C@@H]2C(=O)N[C@@H](CCCCN)C(=O)N2[C@@H]1c1ccc(O)cc1,1.37,-1.48,1.15,1.44,0.325,-0.0286,0.246,-0.103,1.51,1.2,-0.321,0.562 (inactive),0.353,-0.0162,0.635,2.38,0.103,1.3,1.38,1.15
COc1cc2c(cc1O)C(C1CC1)N(C)CC2 (stereo not given),-1.01,-0.817,-0.893,-1.01,-0.193,-0.0101,-0.24,-0.139,-0.431,-1.72,0.789,-0.519 (inactive),-0.257,-0.19,0.902,-0.374,-0.308,-0.758,-0.778,-1.91
O=C(O)[C@@H]1C[C@@H]2C(=O)N3CCC[C@H]3C(=O)N2[C@@H]1c1ccc(O)cc1,1.05,3.97,0.48,0.271,0.204,-0.0701,-0.0289,-0.226,0.343,0.964,-0.0352,0.309 (inactive),0.0927,-0.0126,0.579,0.538,0.619,0.721,0.931,0.878
Cc1ccc(C(C)CC(O)C2C=CC3C(=O)N(c4ccccc4)C(=O)C3N2Nc2ccccc2)o1 (stereo not given),1.44,-0.741,0.285,1.3,0.125,0.0802,0.308,1.5,0.789,1.3,0.804,-0.474 (inactive),0.257,-0.0303,0.382,1.55,0.412,1.29,-0.19,1.09
COC(=O)[C@@]1(Cc2ccc(F)cc2)[C@H]2c3cc(C(=O)N4CCCC4)n(CCc4c[nH]c5ccccc45)c3C[C@H]2CN1C(=O)c1ccccc1,1.42,-1.52,0.304,1.45,1.31,0.0718,0.582,2.08,1.63,1.89,1.11,-0.263 (inactive),0.558,0.184,0.795,3.17,1.76,1.3,0.291,0.984

# Source: PubChem BioAssay
